Reference: PubChem BioAssay (NCI)
The panel holds about 83,000 compounds, 20% with a hit somewhere; the sample as a whole holds those more often.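 96-well plates, one dose, 48 hours. Percent growth reported; active if below 10.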 Unmarked numbers belong to inactive results. Active and inactive are the calls of the source.

Key:
Assay in all cases: NCI-60 one-dose screen, 48 h (100 = growth as untreated, 0 = no growth, -100 = all killed)
Conditions in all cases: 10 µM unless noted
SR leukemia = system: SR leukemia
RPMI-8226 leukemia = system: RPMI-8226 leukemia
OVCAR-8 ovarian = system: OVCAR-8 ovarian
OVCAR-5 ovarian = system: OVCAR-5 ovarian
OVCAR-4 ovarian = system: OVCAR-4 ovarian
SK-OV-3 ovarian = system: SK-OV-3 ovarian
OVCAR-3 ovarian = system: OVCAR-3 ovarian
HS 578T breast = system: HS 578T breast
NCI/ADR-RES ovarian = system: NCI/ADR-RES ovarian
IGROV1 ovarian = system: IGROV1 ovarian

Row | SMILES | growth (SR leukemia) | growth (RPMI-8226 leukemia) | growth (OVCAR-8 ovarian) | growth (OVCAR-5 ovarian) | growth (OVCAR-4 ovarian) | growth (SK-OV-3 ovarian) | growth (OVCAR-3 ovarian) | growth (HS 578T breast) | growth (NCI/ADR-RES ovarian) | growth (IGROV1 ovarian) [%]
1 | O=C(COc1cccc(/C=C2\Oc3ccc4ccccc4c3C2=O)c1)c1ccc(Cl)cc1 | 51.6% | 67.9% | 80% | 108% | 85.3% | 95.6% | 93.8% | 92.8% | 100% | –
2 | CC(=O)Nc1ccc(C(=O)COc2cccc(/C=C3\CCc4ccccc4C3=O)c2)cc1 | 52.4% | 19.6% | 88.4% | 104% | 83.4% | 95.5% | 238% | 99.7% | 83% | –
3 | COc1cccc(CCN2C(=O)CCC3=C2CCC3=O)c1 | 102% | 98.1% | 108% | 104% | 104% | 102% | – | 130% | 104% | 103
4 | COc1cnc2c(c1)C(=O)c1c-2n(CCCN2CCNCC2)c(=O)c2cc(F)ccc12 | -13.1% (active) | -30.9% (active) | 2.26% (active) | -0.468% (active) | 23% | -12.7% (active) | – | 38.6% | 18.8% | 23
5 | CCOC(=O)CCC(=O)O[C@H]1[C@H](O[C@@H]2[C@@H](C)[C@H](O[C@H]3C[C@@](C)(OC)[C@@H](O)[C@H](C)O3)[C@@H](C)C(=O)O[C@H](CC)[C@@](C)(O)[C@H](O)[C@@H](C)C(=O)[C@H](C)C[C@@]2(C)O)O[C@H](C)C[C@@H]1N(C)C | 92% | 97.2% | 106% | 106% | 110% | 113% | – | 113% | 108% | 92.8
6 | COc1cc(/C=N/NC(=O)c2ccc(C(F)(F)F)nc2Nc2cc(Cl)ccc2C)cc(OC)c1OC | 91.8% | 64.7% | 99.8% | 103% | 104% | 106% | 123% | 104% | 98.3% | –
7 | CC(=O)OC1Oc2cc(C)c(C)cc2-c2oc(=O)c(-c3ccccc3)cc21 (configuration not stated) | -42.2% (active) | -18.1% (active) | 24.4% | 67.9% | 42% | 11.6% | -39.9% (active) | -19.5% (active) | 25.3% | –
8 | COC(=O)C1CCN(S(=O)(=O)c2ccc(-c3ccccc3)cc2)CC1 | 75.7% | 144% | 81.6% | 106% | 103% | 98.4% | 114% | 117% | 116% | –
9 | COc1ccc2c(c1)CC/C(=C\c1ccc(OCC(=O)Nc3nc4ccccc4s3)cc1)C2=O | 68.4% | 85.4% | 98.3% | 87.8% | 102% | 104% | 116% | 73.5% | 102% | –
10 | CCOC(=O)c1sc(NC(=O)COc2ccc(/C=C3\CCc4cc(OC)ccc4C3=O)cc2)nc1C | 44.3% | 42.5% | 90.5% | 103% | 92.6% | 122% | 105% | 94.4% | 86.6% | –
11 | CCCCOP(=O)(OCCCC)C(C(=O)OCC)C(CC(=O)OCC)C(=O)OCC (configuration not stated) | 128% | 109% | 106% | 100% | – | 105% | 123% | 108% | 113% | 112
12 | O=[N+]([O-])c1cc([N+](=O)[O-])c(N2CCCC2)cc1NN=C(c1ccc(O)cc1)c1ccc(O)cc1 | 77.1% | 82.2% | -45.4% (active) | 38.2% | 81.6% | 39.9% | – | 137% | 33.6% | –
13 | O=C(COc1ccc(/C=C2\Oc3ccc4ccccc4c3C2=O)cc1)c1ccc([N+](=O)[O-])cc1 | 29% | 61.9% | 91.1% | 103% | 102% | 103% | 158% | 105% | 101% | –
14 | Cn1cc(NC(=O)Nc2cc(C(=O)O)n(C)c2)cc1C(=O)O | 86.8% | 125% | 94.4% | 107% | 99.8% | 112% | 102% | 108% | 105% | –
15 | CCCCNCCCN(CCCC)CCCNCCCC | 108% | 99.6% | 96% | 108% | – | 100% | 107% | 80.2% | 99.9% | 99.5
16 | Nc1ccc(Oc2c(F)c(F)c(Oc3ccc(N)cc3)c(F)c2F)cc1 | 96.3% | 82.9% | 101% | 83.4% | 83.8% | 105% | 101% | 95.4% | 94% | –
17 | O=C(NCCCl)NCCN1c2nc3ccccc3cc2Sc2cc3ccccc3nc21 | 35.9% | 42% | 56.2% | 82.2% | 49.5% | 77.1% | 142% | 58% | 57.4% | –
18 | Cc1cc(Cl)ccc1Nc1nc(C(F)(F)F)ccc1C(=O)N/N=C/c1ccc(Cl)cc1 | -37.5% (active) | -12.7% (active) | 11.2% | 6.57% (active) | 0.502% (active) | -15.4% (active) | 1.27% (active) | – | 4.33% (active) | –
19 | COc1ccc(C(=O)COc2cccc(/C=C3\COc4ccc5ccccc5c4C3=O)c2)cc1 | 35% | 2.86% (active) | 36.9% | 98.3% | 28.1% | 95.7% | 64% | 88% | 46.5% | –
20 | O=C(NC1CCS(=O)(=O)C1)c1ccc(C(=O)c2ccccc2)cc1 (configuration not stated) | 133% | 72.8% | 70% | 102% | 98.1% | 113% | 121% | 34.5% | 117% | –
21 | Cc1ccc(-c2cc(-c3ccccc3)n(-c3ccccc3)n2)cc1 | 72.3% | 83.8% | 105% | 95.8% | 85.3% | 105% | 103% | – | 101% | –
22 | COc1c(Br)cc(C(c2cc(Br)c(OC)c(Br)c2)c2ccccc2C(=O)O)cc1Br | 80.9% | 88.7% | 102% | 99.1% | – | 106% | 109% | 101% | 98.8% | 95.7
23 | COc1cc(/C=C/c2cc(/C=C/c3ccc(O)c(OC)c3)n(C(=O)c3ccc(Cl)cc3)n2)ccc1O | 3.07% (active) | -16.1% (active) | 29.1% | 79.9% | 36.5% | – | 7.65% (active) | 10.1% | 21.9% | 34
24 | O=C(COc1cccc(/C=C2\Cc3ccccc3C2=O)c1)c1ccc(Cl)cc1 | 111% | 90.2% | 90.4% | 103% | 90.1% | 130% | 120% | 102% | 93.5% | –
25 | COc1ccc(-c2cc(-c3cccnc3)nc3sc(C(=O)Nc4ccccc4)c(N)c23)cc1OC | 52.3% | 0.963% (active) | 58.8% | 86.8% | 80.1% | – | 71.4% | 28.4% | 54.4% | 68.9
26 | O=c1oc2c(cc1-c1ccc([N+](=O)[O-])cc1)C(O)Oc1ccccc1-2 (configuration not stated) | 56.2% | 50.2% | 94.7% | 82.1% | 86.4% | 99.6% | – | 102% | – | –
27 | CCOC(=O)c1sc(NC(=O)COc2cccc(/C=C3\CCc4cc(OC)ccc4C3=O)c2)nc1C | -19.4% (active) | 12.6% | 73% | 98% | 73.2% | 99% | 38.2% | 91.7% | 47.7% | –
28 | Cn1c(N2N=C(c3ccc(Cl)cc3)CC2c2ccccc2)nc(-c2ccccc2)c(C#N)c1=O (configuration not stated) | 58.8% | 54.9% | 73.8% | 99.6% | 89.4% | – | 71.7% | 86.5% | 82.9% | 79
